Source: PubChem (National Center for Advancing Translational Sciences (NCATS))
Pf growth 96h: P. falciparum growth inhibition at 96 hour, primary screen for plastid delayed-death inhibitors; P. falciparum luciferase reporter growth, 96 h; Potency, µM (highest dose often 28.7 µM), for inactives: at the top dose activity change, negative = inhibition, most hits filed as inhibitors; actives 6.9% (n = 320,000); AID 504834; also: potency is read from the fitted curve at half-maximal effect; % is scaled to controls: 0 for no effect and ±100 for the full control effect
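96 h incubation, 37 C, 5% CO2, of luciferase-reporter P. falciparum-infected RBCs (2% hematocrit, 0.05% parasitemia final) with test compounds; endpoint luminescence.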
Pf growth 48h: inhibits P. falciparum growth in the first generation, 48 h. P. falciparum luciferase growth in erythrocytes, 48 h. Potency, µM (titrated, usually from 28.7 µM), for the others: at the top dose activity change, negative = inhibition, most hits filed as inhibitors. actives 5.9% (n = 310,000); also: potency is read from the fitted curve at half-maximal effect; % is scaled to controls: 0 for no effect and ±100 for the full control effect
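Growth was read as firefly luciferase luminescence after a 48 h, 37 C, 5% CO2 exposure of compounds to reporter-bearing P. falciparum cultures (0.1% parasitemia, 2% hematocrit final) in Albumax-supplemented RPMI 1640.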
Shiga inhibitor: Shiga toxin inhibition; actives 9.2% (n = 290,000); Vero cells, Shiga toxin protein synthesis inhibition reporter; inhibition, % at 38.7 µM; in the data active = inhibition mostly above about 28%, no sharp cut-off; inactive = mostly below about 43%; also: 0% is about no effect
HCV inh: inhibitors of hepatitis C virus infection; Huh7.5.1 HCVcc-Cre infection, luciferase reporter, 44 h; Potency, µM (series often up to 41.8 µM), for inactives: top-dose activity change, negative = inhibition, most hits filed as inhibitors; actives 3.4% (n = 340,000); also: potency is read from the fitted curve at half-maximal effect; % is scaled to controls: 0 for no effect and ±100 for the full control effect
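Cells (1,000/well) were plated 4 h before compound, then infected with HCVcc-Cre virus (~0.5 moi). After 44 h further culture, infection was read as luciferase luminescence following a 15 min substrate incubation at room temperature.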
AMA1 RON2 block: AMA1-RON2 (P. falciparum) interaction inhibition. Potency, µM (top dose mostly 58.2 µM), inactives show at the highest dose activity change, negative = inhibition, hits mostly inhibitors. AlphaScreen AMA1-biotinylated RON2 peptide binding. actives 0.2% (n = 360,000). AID 720542;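 also: potency is read from the fitted curve at half-maximal effect; 0% = vehicle wells and -100% = peptide control; nearly all actives have a fitted effect of over 45% in size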
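AMA1 (3D7) with his tag at 25 nM final met compounds first, then biotinylated RON2 peptide at 25 nM; detection used donor plus acceptor beads, 10 µg/mL apiece, read by AlphaScreen after 30 min at room temperature.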
CHX counter: counter-screen hit for Shiga toxin inhibitors, cycloheximide. cell reporter, cycloheximide protein synthesis inhibition counterscreen. max response, %. actives 12% (n = 300,000). AID 2314; in the data active = max response mostly above about 13%, no sharp cut-off; inactive = mostly below about 14%; also: read at 38.3 µM for the half of the compounds with a filed dose; 0% is about no effect
Numbers without * were called inactive; u = inconclusive; x = not tested or not shown; [ ] = remark or other dose. Shown are actives, neighbours in structure and some others; about 21% of the full set was active somewhere. Unless noted, calls follow the shape of the dose curve; as a rule, active = well fitted curve in the direction sought with a large enough effect; inconclusive = small, poorly fitted or top-dose-only effect, or another doubt; inactive = no such curve, though single readings can be large; an effect the other way counts as inactive or inconclusive.

SMILES | Pf growth 96h | Pf growth 48h | Shiga inhibitor | HCV inh | AMA1 RON2 block | CHX counter
CCOc1ccc(-c2nc(CN(Cc3ccccc3)C[C@@H]3CCC(=O)N3)c(C)o2)cc1 | 0% | u | 9 | u | -4% | 8
COc1ccccc1NC(=O)N(C)C[C@H]1OCc2cnnn2CCCC(=O)N([C@H](C)CO)C[C@@H]1C | x | x | x | x | 10% | x
COc1cccc(C(=O)Nc2ccc(C)cc2)c1 | u | 133% | 88* | u | 6% | 30*
CN(C)c1nc(OCCNC(=O)COc2ccc(Cl)cc2Cl)nc(N2CCCCC2)n1 | 2.6µM* | u | 1 | u | 1% | -1
O=C1NCC(Nc2ccccc2Cl)C(=O)N1 (stereo not given) | x | x | x | 12% | 3% | x
CCC(=O)N1CCCC(C)(C(=O)Nc2nccc3cccnc23)C1 (stereo not given) | x | x | x | x | 7% | x
Cc1nc(-c2ccccn2)nc(N(C)c2ccccc2)c1Cl | 1.2µM* | 1.7µM* | 22 | 10µM* | 27% | 20
COc1ccc(CC(N)c2csc(Nc3ccc(C(=O)c4ccccc4)cc3)n2)cc1 (stereo not given) | x | x | x | x | 14% | x
c1ccc(N2CCN(c3c4c(nc5ncnn35)CCC4)CC2)cc1 | u | 13% | 18 | u | -3% | -1
OCCC1CN(CCCc2ccccc2)CCN1CCc1ccccc1 (stereo not given) | 10µM* | u | x | -14% | 0% | 1
O=[N+]([O-])c1cccc(/C=N/N2CCN(Cc3ccc(Cl)cc3)CC2)c1 | 12% | -12% | 20 | u | u | -3
COc1ccc(S(=O)(=O)N2CCOC23CCN(S(=O)(=O)c2ccccc2)CC3)cc1 | 32% | u | x | 4% | -3% | x
Cc1cccc(NC(=O)CSc2nccn2C)c1 | x | x | x | 16% | -1% | x
CCCCNC(=S)N/N=C/c1ccc(C#N)cc1 | 9.3µM* | -28% | 21 | -18% | 62% | 0
Cn1cnnc1SCC(=O)Nc1ccc(OC(F)F)cc1 | -4% | 13µM* | 11 | 26% | -2% | 2
Nc1c(C(=O)OCC(=O)NCc2ccccc2)[nH]c(=O)[nH]c1=O | -3% | -7% | 39 | -5% | -11% | 15
Cc1cc(/C=C2/NC(=O)NC2=O)c(C)n1C | 4.7µM* | 13% | 15 | 10% | -5% | 4
O=C(NNc1nc2ccccc2s1)Nc1ccc(F)cc1 | 132% | 93% | 85* | 5% | 54% | 62*
CCCCCc1nnc(NC(=O)c2cccc(S(=O)(=O)N3CCOCC3)c2)s1 | u | u | x | u | -1% | x
Cc1noc(C)c1COC(=O)c1csc2c1CCC(C)C2 (stereo not given) | u | 12µM* | x | u | -8% | x
CCOC(=O)C1(Cc2ccccc2)CCCN(C2CCN(C(C)=O)CC2)C1 (stereo not given) | u | u | -3 | -21% | -5% | -1
COC(=O)Cn1c(=NC(=O)c2ccc(Cl)s2)sc2cc(C)ccc21 | 3% | 86% | 39 | -20% | 1% | 18*
CC1(c2ccccc2)NC(=O)N(NC(=O)COC(=O)c2cc(Br)ccc2O)C1=O (stereo not given) | -3% | 0% | x | 8% | 2% | x
COc1ccc(C)cc1Nc1n[n+](-c2ccccc2)c(-c2ccc(N(C)C)cc2)s1 | 2.1µM* | 2.6µM* | 12 | -25% | -1% | 2
COc1cccc(NC(=O)c2ccc(NC(C)=O)cc2)c1 | 56% | x | 20 | -8% | 3% | 33*
SMILES | Pf growth 96h | Pf growth 48h | Shiga inhibitor | HCV inh | AMA1 RON2 block | CHX counter
CCCCc1cc(=O)oc2cc(C)cc(OCC(=O)O)c12 | 7% | 6% | -23 | -9% | -4% | -9
O=C(Nc1ccc2[nH]ncc2c1)c1ccccc1 | 86% | 130% | 25 | -4% | -2% | 22*
COc1ccc(S(=O)(=O)Nc2ccc3c(c2)C(=O)N([C@H](C)CO)C[C@H](C)[C@@H](CN(C)C(=O)Nc2ccc(F)cc2)OCCCC[C@H](C)O3)cc1 | x | x | x | x | -4% | x
Cc1cccnc1NC(=O)c1ccc(OCC2CCCO2)cc1 (stereo not given) | 61% | 29% | x | 9% | 88% | x
COc1ccc(-c2cc(C(=O)Nc3cc(S(=O)(=O)N4CCOCC4)ccc3N3CCOCC3)c3ccccc3n2)cc1 | u | u | 6 | u | -4% | 12
O=C(N/N=C/c1ccc[nH]1)c1sc2ccccc2c1Cl | 6.6µM* | u | 146* | u | 5% | 47*
Cc1sc2nc(C3CC3)nc(N3CCN(C(=O)c4ccc(Cl)cc4)CC3)c2c1C | 28% | u | -5 | u | -15% | -3
COc1cc(OC)c2c(-c3ccccc3)cc(=O)oc2c1C(CCN1CCCCC1)c1ccc(N(C)C)cc1 (stereo not given) | u | 10µM* | -19 | -9% | 25µM* | -13
Cc1cc(C)c2cc(C#N)c(NCCNC(=O)c3cccnc3)nc2c1 | x | x | x | x | -5% | x
Clc1ccc2nc(CSCc3ccccc3)cn2c1 | 294% | 301% | 99* | -15% | -3% | 49*
COc1ccc(CNC(=O)c2ccc(CNc3c(NC4CCCCC4)c(=O)c3=O)cc2)cc1 | u | 14% | 36 | 0%[8.37 µM] | -8% | 46*
O=C(COc1ccc(Cl)cc1)N(Cc1ccccc1)c1nc(-c2ccccc2)cs1 | 30% | 1.5µM* | 16 | -1% | -4% | -3
CCCCN(CC)CCCNC(=O)c1cc2cc3ccc(OC)cc3nc2o1 | 3.7µM* | u | -7 | u | 6% | -1
COc1cccc(CC2(CO)CCCN(Cc3cc(F)ccc3-n3cccn3)C2)c1 (stereo not given) | 36% | 13µM* | -15 | u | -15% | -4
CS(=O)(=O)N1CCCC(C(=O)Nc2ccc(F)cc2F)C1 (stereo not given) | -22% | -3% | -6 | 11% | -4% | -5
O=C1c2ccccc2C(c2nnnn2Cc2ccccc2)N1Cc1cccnc1 (stereo not given) | x | x | x | x | -2% | x
COc1ccccc1CNC(=O)CCC(=O)N1Cc2cccc(OC)c2Oc2ncccc21 | 9.3µM* | 0% | 8 | -10% | -5% | -4
COC(=O)c1[nH]c2ccc(C)cc2c1NC(=O)CN1CCCc2ccccc21 | 2.3µM* | 4.1µM* | 27 | u | -12% | 15
CO/N=C/C(C#N)=C/c1cc(C(=O)c2ccccc2)cn1C | 2.9µM* | u | -5 | 10µM* | -4% | 5
Cc1nc(C)c(C(=O)N2CCCC(C(=O)c3cc(F)ccc3F)C2)s1 (stereo not given) | 5.9µM* | 25% | -6 | -6% | 12% | -1
O=C(O)CC1=C(Nc2ccccc2)C(=O)N(c2ccccc2)C1c1ccc(Br)cc1 (stereo not given) | u | 15% | 79* | 17% | 19% | 25*
